Some test systems named below: BRSK2; BTK; BUB1; CAMK1D; CAMK1G; CAMK1; CAMK2A; CAMK2B; CAMK2D; CAMK2G; CAMK4; CAMKK1; CAMKK2; CASK; CDC2L2; CDK2.
Common to all, as to conditions: Compound Concentration (nM):1000
In the next assay the test system is T1, CAMK1B.
T1 construct: gene PNCK

Another assay relates to T2, CDC2L1.
T2 construct: gene CDK11B

Another assay relates to T3, CDC2L5.
T3 construct: gene CDK13

A further assay has as its system T4, CDK11.
T4 construct: gene CDK19

SMILES strings stand for the structures.
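Note: KINOMEscan scanMAX binding as percent activity remaining versus control; lower means stronger binding.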

For `COc1cc(C=NNc2ncnc3c2cnn3-c2ccccc2)ccc1O` [GW513184X], the “Percent Control” value is 73% with BRSK2; 100% with BTK; 81% with BUB1; 100% in the assay with CAMK1B; 100% in the assay with CAMK1D; 100% with CAMK1G. Also, the “Percent Control” value in the assay with CAMK1 is 100%; in the assay with CAMK2A, 97%; with CAMK2B, 100%; with CAMK2D, 100%; with CAMK2G, 100%; in the assay with CAMK4, 100%. The “Percent Control” value is 100% in the assay on CAMKK1; 100% in the assay with CAMKK2; 64% in the assay with CASK; 100% in the assay with CDC2L1; 100% in the assay on CDC2L2; 96% with CDC2L5. Also, the “Percent Control” value in the assay on CDK11 is reported as 100%; in the assay with CDK2, 66%.

On to `NS(=O)(=O)c1ccc(N/N=C2\C(=O)Nc3ccc(C(=O)NCc4ccncc4)cc32)cc1` [GW300657X], for which the “Percent Control” value was 94% with BRSK2; 89% with BTK; 49% in the assay with BUB1; 70% in the assay on CAMK1B; 80% with CAMK1D; 88% with CAMK1G. In addition, the “Percent Control” value was 85% in the assay with CAMK1; 66% in the assay with CAMK2A; 78% in the assay with CAMK2B; 81% with CAMK2D; 82% with CAMK2G; 100% with CAMK4. Besides, the “Percent Control” value in the assay with CAMKK1 was 45%; in the assay with CAMKK2 it was 65%; with CASK it was 78%; with CDC2L1, 100%; in the assay on CDC2L2, 82%; with CDC2L5, 24%. In addition, the “Percent Control” value in the assay on CDK11 worked out at 100%; in the assay with CDK2, 39%.

Consider `CCn1c(-c2nonc2N)nc2c(C#CC(C)(C)O)nc(OCCNC)cc21.Cl` [GSK949675], for which the “Percent Control” value in the assay with BRSK2 was 91%; in the assay with BTK it was 100%; in the assay with BUB1, 71%; with CAMK1B, 100%; in the assay on CAMK1D, 100%; with CAMK1G it was 100%. Besides, the “Percent Control” value with CAMK1, in the assay with CAMK2A, with CAMK2B, in the assay with CAMK2D, in the assay on CAMK2G and in the assay with CAMK4 was 100% each time. Besides, the “Percent Control” value in the assay on CAMKK1, with CAMKK2, in the assay on CASK, in the assay on CDC2L1, in the assay on CDC2L2 and in the assay with CDC2L5 was 100% in each case. In addition, the “Percent Control” value in the assay on CDK11 and with CDK2 was 100% throughout.

Turning to `COc1ccc2c(-c3ccnc(Nc4cccc(OC(F)(F)F)c4)n3)cnn2n1` [GW810372X], the “Percent Control” value in the assay with BRSK2 is 77%; in the assay with BTK, 84%; in the assay with BUB1, 86%; in the assay on CAMK1B it was 100%; in the assay on CAMK1D, 100%; with CAMK1G, 100%. Further, the “Percent Control” value with CAMK1, in the assay with CAMK2A, with CAMK2B, with CAMK2D, in the assay with CAMK2G and in the assay with CAMK4 was 100% in each case. The “Percent Control” value is 91% with CAMKK1; 81% in the assay with CAMKK2; 96% in the assay with CASK; 100% in the assay on CDC2L1; 100% in the assay with CDC2L2; 100% with CDC2L5. Moreover, the “Percent Control” value with CDK11 and with CDK2 was 100% throughout.

As for `Cc1cc(O)cc(C)c1/C=C/c1cncc(C(N)=O)c1` [GW435821X], the “Percent Control” value was 50% in the assay with BRSK2; 100% with BTK; 100% with BUB1; 100% with CAMK1B; 100% in the assay with CAMK1D; 100% with CAMK1G. Besides, the “Percent Control” value is 91% with CAMK1; 100% in the assay on CAMK2A; 100% in the assay on CAMK2B; 100% in the assay with CAMK2D; 100% in the assay with CAMK2G; 100% in the assay with CAMK4. Also, the “Percent Control” value was 100% in the assay with CAMKK1; 100% in the assay on CAMKK2; 77% in the assay on CASK; 100% with CDC2L1; 97% in the assay with CDC2L2; 100% in the assay on CDC2L5. For the same compound, the “Percent Control” value in the assay on CDK11 and with CDK2 was 100% throughout.

As to `COc1cc(C)c(N(C)C(=O)CN(C)C)cc1Nc1nc(Nc2cccc(F)c2C(N)=O)c2cc[nH]c2n1` [GSK2219385], the “Percent Control” value is 93% in the assay on BRSK2; 100% in the assay with BTK; 90% in the assay with BUB1; 85% with CAMK1B; 87% in the assay with CAMK1D; 95% in the assay with CAMK1G. Moreover, the “Percent Control” value in the assay with CAMK1 is 97%; with CAMK2A it was 89%; in the assay with CAMK2B, 93%; in the assay on CAMK2D, 82%; with CAMK2G, 98%; in the assay on CAMK4 it was 80%. Moreover, the “Percent Control” value is 97% in the assay with CAMKK1; 94% with CAMKK2; 100% with CASK; 100% in the assay on CDC2L1; 100% in the assay with CDC2L2; 50% with CDC2L5. The “Percent Control” value with CDK11 came to 92%; in the assay with CDK2, 100%.

Regarding `Cl.O=C(O[C@H]1CN[C@H](C#Cc2cc3ncnc(Nc4ccc5c(cnn5Cc5ccccc5)c4)c3s2)C1)N1CCOCC1` [GSK200398A], the “Percent Control” value in the assay with BRSK2 is 100%; in the assay with BTK, 77%; with BUB1 it was 45%; in the assay on CAMK1B it was 69%; in the assay on CAMK1D, 100%; with CAMK1G, 100%. The “Percent Control” value in the assay with CAMK1 was 100%; in the assay on CAMK2A, 94%; with CAMK2B, 84%; in the assay with CAMK2D it was 95%; in the assay with CAMK2G, 96%; in the assay with CAMK4 it was 100%. For the same compound, the “Percent Control” value with CAMKK1 was 87%; in the assay with CAMKK2, 86%; with CASK, 100%; with CDC2L1, 87%; in the assay with CDC2L2, 100%; in the assay on CDC2L5, 97%. In addition, the “Percent Control” value in the assay on CDK11 came to 92%; in the assay with CDK2, 97%.

Take `COC(=O)Nc1nc2ccc(Oc3ccc(NC(=O)Nc4cc(C(F)(F)F)ccc4F)cc3)cc2s1.Cl` [GW693917A]: the “Percent Control” value in the assay on BRSK2 is 93%; in the assay with BTK it was 72%; in the assay on BUB1 it was 65%; in the assay on CAMK1B, 75%; in the assay with CAMK1D, 90%; in the assay with CAMK1G, 100%. The “Percent Control” value is 88% in the assay with CAMK1; 93% in the assay on CAMK2A; 88% in the assay with CAMK2B; 98% in the assay on CAMK2D; 100% in the assay on CAMK2G; 100% in the assay with CAMK4. Besides, the “Percent Control” value in the assay with CAMKK1 was 100%; in the assay with CAMKK2, 100%; with CASK, 93%; in the assay on CDC2L1, 98%; in the assay with CDC2L2, 78%; in the assay on CDC2L5, 19%. For the same compound, the figures for the “Percent Control” value with CDK11 and in the assay with CDK2 were 5.3% and 65%, respectively.

As to `COc1cccc(-c2c[nH]c3c(N/N=C/c4ccncc4)ncnc23)c1` [GW814408X], the “Percent Control” value in the assay with BRSK2 was 92%; in the assay on BTK, 77%; in the assay on BUB1, 50%; with CAMK1B, 95%; in the assay on CAMK1D, 100%; in the assay on CAMK1G, 97%. Further, the “Percent Control” value with CAMK1 was 100%; in the assay with CAMK2A, 77%; with CAMK2B it was 81%; in the assay with CAMK2D it was 84%; in the assay with CAMK2G, 100%; with CAMK4, 100%. Also, the “Percent Control” value with CAMKK1 is 100%; in the assay on CAMKK2 it was 95%; with CASK, 44%; in the assay with CDC2L1, 81%; in the assay on CDC2L2, 53%; in the assay on CDC2L5, 87%. The “Percent Control” value in the assay with CDK11 came to 100%; with CDK2, 62%.

On to `COc1ccc(COc2ccc(Cc3cnc(N)nc3N)cc2OC)cc1` [GW632580X], for which the “Percent Control” value in the assay on BRSK2 was 55%; with BTK, 96%; with BUB1, 100%; with CAMK1B, 100%; in the assay with CAMK1D, 95%; in the assay with CAMK1G, 96%. Further, the “Percent Control” value with CAMK1 was 100%; in the assay on CAMK2A it was 90%; with CAMK2B, 96%; in the assay with CAMK2D it was 89%; in the assay on CAMK2G, 99%; in the assay on CAMK4, 100%. In addition, the “Percent Control” value was 95% in the assay with CAMKK1; 98% in the assay on CAMKK2; 98% with CASK; 97% with CDC2L1; 75% in the assay on CDC2L2; 72% with CDC2L5. In addition, the “Percent Control” value in the assay with CDK11 was 89%; in the assay with CDK2, 100%.

On to `NS(=O)(=O)c1ccc(N/N=C2\C(=O)Nc3ccc(-c4cnco4)cc32)cc1` [GW276655], for which the “Percent Control” value in the assay on BRSK2 was 66%; in the assay with BTK it was 50%; in the assay with BUB1, 74%; in the assay on CAMK1B it was 76%; with CAMK1D, 71%; in the assay on CAMK1G, 85%. Also, the “Percent Control” value in the assay on CAMK1 is 74%; in the assay with CAMK2A it was 56%; in the assay with CAMK2B, 78%; in the assay with CAMK2D it was 72%; in the assay on CAMK2G it was 91%; in the assay on CAMK4, 100%. In addition, the “Percent Control” value in the assay with CAMKK1 was 63%; in the assay with CAMKK2, 83%; in the assay on CASK it was 84%; with CDC2L1, 100%; in the assay on CDC2L2, 100%; with CDC2L5, 56%. The “Percent Control” value stood at 100% in the assay with CDK11 and 32% with CDK2.

Values taken from article PMC7826789 (International Journal of Molecular Sciences, 2021).
